The text below walks through data of PubChem BioAssay (Tox21).

Records with an inconclusive call do not appear. Activity calls are given as the source filed them. Unless noted, the call rests on the fitted dose curve; in most records, active means well fitted curve in the direction sought with a large enough effect in the repeat runs; inconclusive means weak or mixed curves; inactive means no such curve, though single readings can be large; an effect the other way counts as inactive or inconclusive.

The nature of experiment [1]: qHTS assay to identify aromatase inhibitors - cell viability counter screen (AID 743084).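 Further: cells stimulated with testosterone during compound exposure; nearly all actives have a fitted effect of over 55% in size.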 Further: potency means the concentration at half of the fitted maximal effect. Background: In qHTS, concentration-response curves come from the screen itself.
Experiment [2] concerns the target Aryl hydrocarbon receptor (Homo sapiens) (UniProt P35869). Description: qHTS assay to identify small molecule that activate the aryl hydrocarbon receptor (AhR) signaling pathway (AID 743085).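 Further: HG2L7.5c1 human HepG2 liver cells with stably integrated DRE-driven firefly reporter; series mostly up to about 70 µM; nearly all actives have a fitted effect of over 15% in size.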 An outline of the steps:
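Cell line HG2L7.5c1 (human hepatoma, 20× DRE-luc). Plated, 5 h 37C, compound/DMSO added, 24 h 37C. CellTiter-Fluor 30 min 37C → fluorescence; then ONE-Glo 30 min RT → luminescence.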

A short description of experiment [3]: qHTS assay to identify small molecule that activate the aryl hydrocarbon receptor (AhR) signaling pathway - cell viability counter screen (AID 743086).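 Further: HepG2 liver cells carrying the AhR DRE luciferase reporter; series mostly up to about 70 µM; nearly all actives have a fitted effect of over 45% in size.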 The method, boiled down: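 HepG2-AhR-luc (HG2L7.5c1) cells, 4000/well, were preincubated 5 h at 37C, exposed to compound in qHTS format for 24 hr at 37C, then given CellTiter-Fluor for 30 min; viability was read as fluorescence in the reporter wells.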

Experiment [4] deals with Peroxisome proliferator-activated receptor gamma (Homo sapiens) (UniProt P37231). Description: qHTS assay to identify small molecule agonists of the peroxisome proliferator-activated receptor gamma (PPARg) signaling pathway (AID 743094; active means well fitted activation curve with a large enough effect in the signal ratio in the repeat runs, not every such curve was filed as active; the % refers to the signal ratio). The method, boiled down:
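Fluorescence-based beta-lactamase readout in HEK293H PPARg UAS-bla cells after 17 h compound exposure (37C) and 1 h B/G FRET substrate incubation at room temperature.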

The nature of experiment [5]: qHTS assay to identify small molecule antagonists of the peroxisome proliferator-activated receptor gamma (PPARg) signaling pathway - cell viability counter screen (AID 743194). Further: nearly all actives have a fitted effect of over 55% in size. The method, boiled down: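 PPARg-UAS-bla HEK293H cells were plated, rested 5 h at 37 C, then treated with compounds plus rosiglitazone (50 nM final) for 17 h at 37 C; viability was then read by CellTiter-Glo luminescence after 30 min at room temperature.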

Experiment [6] is described as follows: qHTS assay for small molecule agonists of the antioxidant response element (ARE) signaling pathway (AID 743202; active means well fitted activation curve with a large enough effect in the signal ratio in the repeat runs, not every such curve was filed as active; the % refers to the signal ratio; further: potency means the concentration at half of the fitted maximal effect). An outline of the steps: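 Following a 16 h, 37 C exposure of reporter HepG2 cells (ARE-driven beta-lactamase, 2,000 cells/well) to compounds, FRET substrate was applied for 2 h at room temperature and fluorescence intensity recorded.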
Experiment [7] can be described thus: qHTS assay for small molecule agonists of the antioxidant response element (ARE) signaling pathway - cell viability counter screen (AID 743203; calls by dose curve; further: nearly all actives have a fitted effect of over 55% in size). An outline of the steps: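 Parallel cytotoxicity read-out for the ARE-bla screen: HepG2 reporter cells, 16 hrs with compounds, then CellTiter-Glo luminescence.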
The nature of experiment [8]: qHTS assay for small molecule activators of the heat shock response signaling pathway - cell viability counter screen (AID 743209). Further: nearly all actives have a fitted effect of over 50% in size. An outline of the steps:
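To flag cytotoxic compounds, HSE-bla HeLa cells plated at 1500 cells/well were dosed for 5 h at 37 C, followed by the reporter FRET read and then CellTiter-Glo, with luminescence recorded 30 min after reagent addition.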

Experiment [9] in a line: qHTS assay for small molecule activators of the heat shock response signaling pathway (AID 743210; active means well fitted activation curve with a large enough effect in the signal ratio in the repeat runs, with a control signal flat, not every such curve was filed as active; the % refers to the signal ratio; further: series mostly up to about 63 µM). An outline of the steps:
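Heat shock element–beta-lactamase HeLa reporter cells; qHTS with compounds for 5 h at 37 C; detection by FRET substrate fluorescence after 2.5 h at RT.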

The target in experiment [10] is Peroxisome proliferator-activated receptor delta (Homo sapiens) (UniProt Q03181). The experiment in a line: qHTS assay to identify small molecule agonists of the peroxisome proliferator-activated receptor delta (PPARd) signaling pathway (AID 743212; calls by dose curve). An outline of the steps: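 Beta-lactamase reporter read by fluorescence (LiveBLAzer B/G FRET, 2 h, room temperature). Test agents, in DMSO, incubated at 37 C with PPARd-bla HEK293H cells.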
Chain of Peroxisome proliferator-activated receptor delta (Homo sapiens) (Q03181 whole entry, looked up): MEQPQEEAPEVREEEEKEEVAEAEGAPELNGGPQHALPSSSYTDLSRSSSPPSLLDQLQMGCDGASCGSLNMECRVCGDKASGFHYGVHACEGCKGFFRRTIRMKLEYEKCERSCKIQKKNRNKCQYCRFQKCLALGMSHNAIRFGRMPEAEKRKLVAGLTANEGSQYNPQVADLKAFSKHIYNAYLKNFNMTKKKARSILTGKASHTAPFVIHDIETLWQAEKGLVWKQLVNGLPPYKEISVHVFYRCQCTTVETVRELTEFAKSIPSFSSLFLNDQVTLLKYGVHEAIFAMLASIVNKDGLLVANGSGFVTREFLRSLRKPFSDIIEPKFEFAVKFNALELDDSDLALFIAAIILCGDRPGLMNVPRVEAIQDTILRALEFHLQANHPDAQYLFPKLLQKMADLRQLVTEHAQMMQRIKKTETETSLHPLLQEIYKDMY

The target is the same in experiment [11]. The experiment in a line: qHTS assay to identify small molecule antagonists of the peroxisome proliferator-activated receptor delta (PPARd) signaling pathway (AID 743215; active means well fitted inhibition curve with a large enough effect in the signal ratio in the repeat runs, not every such curve was filed as active; the % refers to the signal ratio;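 further: cells stimulated with agonist L165041 at 300 nM final during compound exposure; series mostly up to about 62 µM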). The method, boiled down: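 Screen format: qHTS, antagonist mode. HEK293H PPARd-bla cells received compound and 300 nM L165041 (final), 17 h, 37 C. Beta-lactamase detected via FRET substrate fluorescence, 2 h, room temperature.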

In experiment [12] the target is Vitamin D3 receptor (Homo sapiens) (UniProt P11473). Description: qHTS assay to identify small molecule agonists of the vitamin D receptor (VDR) signaling pathway (AID 743222; calls by dose curve). An outline of the steps: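 Using LiveBLAzer B/G FRET detection, agonism was scored in VDR-bla cells exposed overnight (16 h, 37C) to DMSO-dissolved compounds; substrate incubation was 2 h at room temperature.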
Chain of Vitamin D3 receptor (Homo sapiens) (P11473 whole entry, looked up): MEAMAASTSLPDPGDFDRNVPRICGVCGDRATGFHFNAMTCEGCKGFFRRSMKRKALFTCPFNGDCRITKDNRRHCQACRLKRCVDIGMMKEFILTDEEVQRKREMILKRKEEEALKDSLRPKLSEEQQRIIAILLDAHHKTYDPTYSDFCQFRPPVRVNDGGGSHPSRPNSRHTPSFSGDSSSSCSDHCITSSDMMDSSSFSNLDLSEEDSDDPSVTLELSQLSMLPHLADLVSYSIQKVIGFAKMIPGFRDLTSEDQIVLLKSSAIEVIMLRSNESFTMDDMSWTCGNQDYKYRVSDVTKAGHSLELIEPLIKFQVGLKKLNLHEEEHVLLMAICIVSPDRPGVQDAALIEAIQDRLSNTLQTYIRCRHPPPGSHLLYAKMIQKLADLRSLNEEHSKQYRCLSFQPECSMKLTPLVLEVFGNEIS

Experiment [13] can be described thus: qHTS assay to identify small molecule agonists of the peroxisome proliferator-activated receptor delta (PPARd) signaling pathway - cell viability counter screen (AID 743211). Further: nearly all actives have a fitted effect of over 55% in size. The method, boiled down:
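HEK293H PPARd-bla, 3000 cells/well; 5 h preincubation 37C/5% CO2; cpd in DMSO, 17 h 37C; B/G FRET substrate 2 h RT; CellTiter-Glo 30 min RT, luminescence.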

Experiment [14] concerns the target Bile acid receptor (Homo sapiens) (UniProt Q96RI1). Description: qHTS assay to identify small molecule agonists of the farnesoid-X-receptor (FXR) signaling pathway (AID 743220; active means well fitted activation curve with a large enough effect in the signal ratio in the repeat runs, not every such curve was filed as active; the % refers to the signal ratio). The method, boiled down:
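FXR-UAS-bla HEK 293T cells carrying a UAS-driven beta-lactamase reporter were plated for 5 h at 37C/5% CO2, then exposed to DMSO-dissolved Tox21 10K compounds for 16 h at 37C. A LiveBLAzer B/G FRET substrate was loaded for 2 h at room temperature before fluorescence reading.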

The nature of experiment [15]: qHTS assay to identify small molecule antagonists of the farnesoid-X-receptor (FXR) signaling pathway - cell viability counter screen (AID 743221; active means well fitted cell-killing curve with a large enough effect in the repeat runs, not every such curve was filed as active; further: nearly all actives have a fitted effect of over 50% in size; further: potency means the concentration at half of the fitted maximal effect). An outline of the steps: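 Luminescence from CellTiter-Glo measures cytotoxicity in GeneBLAzer FXR-UAS-bla HEK 293T cells. Cells were exposed to compounds with 50 uM chenodeoxycholic acid (final) for 16 h at 37 C, in wells also used for the reporter readout.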

Experiment [16] deals with Vitamin D3 receptor (Homo sapiens) (UniProt P11473). The experiment in a line: qHTS assay to identify small molecule antagonists of the vitamin D receptor (VDR) signaling pathway (AID 743223; active means well fitted inhibition curve with a large enough effect in the signal ratio in the repeat runs, not every such curve was filed as active; the % refers to the signal ratio). An outline of the steps: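 Antagonist mode uses 1alpha,25-dihydroxyvitamin D3 at 3 nM final as stimulus. VDR-bla cells receive compounds in DMSO, incubate 16 h at 37C, then a beta-lactamase FRET substrate for 2 h at room temperature before fluorescence measurement.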

The target of experiment [17] is Bile acid receptor (Homo sapiens) (UniProt Q96RI1). The experiment in a line: qHTS assay to identify small molecule antagonists of the farnesoid-X-receptor (FXR) signaling pathway (AID 743217; active means well fitted inhibition curve with a large enough effect in the signal ratio in the repeat runs, not every such curve was filed as active; the % refers to the signal ratio). An outline of the steps: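 Quantitative HTS, beta-lactamase reporter format: FXR-UAS-bla HEK 293T cells co-treated 16 h at 37 °C with compounds and 50 uM final chenodeoxycholic acid, then read by B/G FRET fluorescence.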
Chain of Bile acid receptor (Homo sapiens) (Q96RI1 whole entry, looked up): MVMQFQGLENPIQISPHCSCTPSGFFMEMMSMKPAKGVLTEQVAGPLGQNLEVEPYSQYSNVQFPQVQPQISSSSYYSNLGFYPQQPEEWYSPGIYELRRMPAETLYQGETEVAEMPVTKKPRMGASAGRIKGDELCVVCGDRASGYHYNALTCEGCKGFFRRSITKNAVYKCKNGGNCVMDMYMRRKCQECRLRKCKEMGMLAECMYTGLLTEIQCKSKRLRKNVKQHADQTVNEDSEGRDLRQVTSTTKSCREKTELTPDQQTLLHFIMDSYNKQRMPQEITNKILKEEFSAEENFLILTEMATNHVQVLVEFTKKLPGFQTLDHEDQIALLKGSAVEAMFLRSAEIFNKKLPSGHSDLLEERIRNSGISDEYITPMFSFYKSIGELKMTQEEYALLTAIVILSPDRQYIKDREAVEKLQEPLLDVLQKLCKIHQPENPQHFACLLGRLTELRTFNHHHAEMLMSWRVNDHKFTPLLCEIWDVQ

A short description of experiment [18]: qHTS assay to identify small molecule agonists of the farnesoid-X-receptor (FXR) signaling pathway - cell viability counter screen (AID 743218). Further: nearly all actives have a fitted effect of over 45% in size. The method, boiled down:
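Same-well cytotoxicity check on FXR-UAS-bla HEK 293T cells: 5 h attachment, 16 h compound at 37 C, CellTiter-Glo luminescence read at room temperature after 30 min.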

The nature of experiment [19]: qHTS assay to identify small molecule antagonists of the peroxisome proliferator-activated receptor delta (PPARd) signaling pathway - cell viability counter screen (AID 743213). Further: nearly all actives have a fitted effect of over 50% in size. An outline of the steps: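 PPARd-bla HEK293H cells (3000/well) got compound plus 300 nM L165041 agonist for 17 h at 37 C. Viability in the same wells came from CellTiter-Glo luminescence after 30 min at room temperature.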

Experiment [20] addresses Peroxisome proliferator-activated receptor gamma (Homo sapiens) (UniProt P37231). Description: qHTS assay to identify small molecule antagonists of the peroxisome proliferator-activated receptor gamma (PPARg) signaling pathway (AID 743191; calls by dose curve; further: potency means the concentration at half of the fitted maximal effect; nearly all actives have a fitted effect of over 30% in size). The method, boiled down: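 GeneBLAzer PPARg UAS-bla HEK293H cells carrying a UAS-driven beta-lactamase reporter were plated at 3000 cells/well, preincubated 5 h at 37C, then given compound for 17 h at 37C; LiveBLAzer B/G FRET substrate was read after 1 h at room temperature.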

Chain of Aryl hydrocarbon receptor (Homo sapiens) (P35869 whole entry, looked up): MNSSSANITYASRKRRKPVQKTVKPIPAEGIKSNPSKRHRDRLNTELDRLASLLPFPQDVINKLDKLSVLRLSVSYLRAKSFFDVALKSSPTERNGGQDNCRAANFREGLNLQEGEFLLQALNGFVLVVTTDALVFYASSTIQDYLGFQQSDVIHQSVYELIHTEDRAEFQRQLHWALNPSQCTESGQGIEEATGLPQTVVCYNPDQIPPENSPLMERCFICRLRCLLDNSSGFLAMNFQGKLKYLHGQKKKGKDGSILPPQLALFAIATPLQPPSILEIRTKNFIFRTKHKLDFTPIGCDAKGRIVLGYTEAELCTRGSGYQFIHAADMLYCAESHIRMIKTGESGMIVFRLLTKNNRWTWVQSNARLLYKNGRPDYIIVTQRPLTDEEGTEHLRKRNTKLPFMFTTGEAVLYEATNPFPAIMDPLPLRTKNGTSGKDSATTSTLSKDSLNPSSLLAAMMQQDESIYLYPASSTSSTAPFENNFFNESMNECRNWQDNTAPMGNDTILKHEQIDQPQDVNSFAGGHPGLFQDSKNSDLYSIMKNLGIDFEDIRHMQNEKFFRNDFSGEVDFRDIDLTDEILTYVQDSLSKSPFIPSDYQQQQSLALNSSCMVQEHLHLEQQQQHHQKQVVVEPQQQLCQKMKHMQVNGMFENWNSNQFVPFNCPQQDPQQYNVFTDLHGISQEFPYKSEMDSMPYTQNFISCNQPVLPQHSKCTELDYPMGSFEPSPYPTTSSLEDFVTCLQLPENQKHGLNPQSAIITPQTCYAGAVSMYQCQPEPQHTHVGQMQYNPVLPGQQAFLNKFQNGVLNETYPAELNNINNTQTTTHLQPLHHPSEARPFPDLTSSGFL
Chain of Peroxisome proliferator-activated receptor gamma (Homo sapiens) (P37231 whole entry, looked up): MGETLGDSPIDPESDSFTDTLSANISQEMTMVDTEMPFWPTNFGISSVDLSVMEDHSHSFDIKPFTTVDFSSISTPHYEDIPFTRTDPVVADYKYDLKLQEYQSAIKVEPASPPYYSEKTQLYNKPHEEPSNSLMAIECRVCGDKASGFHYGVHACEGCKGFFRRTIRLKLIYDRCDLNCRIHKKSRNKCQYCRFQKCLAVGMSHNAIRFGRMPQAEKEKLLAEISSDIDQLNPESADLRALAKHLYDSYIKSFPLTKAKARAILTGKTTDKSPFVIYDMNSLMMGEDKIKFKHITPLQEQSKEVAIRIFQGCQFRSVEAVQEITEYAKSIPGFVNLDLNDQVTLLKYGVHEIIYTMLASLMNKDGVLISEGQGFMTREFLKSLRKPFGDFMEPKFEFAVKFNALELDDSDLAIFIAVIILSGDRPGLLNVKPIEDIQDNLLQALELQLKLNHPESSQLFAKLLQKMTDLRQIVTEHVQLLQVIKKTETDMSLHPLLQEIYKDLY

For `CCCCC(CC)CN1C(=O)C2C3C=CC(C3)C2C1=O` (stereo not drawn), in [1], the Potency was 54.5 µM (active). The Potency entry in [2], in experiment [3], in experiment [4], in experiment [5], in experiment [6] and in [7] was “inactive” each time. The Potency entry in [8], in experiment [9], in [10], in [11] and in [12] was “inactive” each time.
Regarding `O=C(O)c1ccccc1Cl`, the Potency result in experiment [1], in experiment [2], in experiment [3], in [4], in experiment [5] and in experiment [6] was “inactive” in each case. Also, the Potency entry in [7], in [8], in experiment [9], in experiment [13], in experiment [11] and in experiment [14] was “inactive” throughout. The Potency entry in [15] and in experiment [12] was “inactive” each time. Also, in [16], the outcome was inactive.
With `COS(=O)(=O)C(F)(F)F`, the Potency entry in [1], in experiment [2], in [3], in experiment [4], in experiment [5] and in experiment [6] was “inactive” in each case. Besides, the Potency result in experiment [7], in experiment [8], in experiment [10], in experiment [17], in experiment [18] and in [14] was “inactive” throughout. For the same molecule, the Potency entry in [15] is “inactive”.
`c1ccc(CNCCNCc2ccccc2)cc1`: the Potency entry in [1], in experiment [2], in experiment [3], in [4], in experiment [5] and in [6] was “inactive” each time. Further, the Potency result in experiment [7], in experiment [8], in experiment [10], in experiment [19], in [11] and in experiment [18] was “inactive” throughout. Moreover, the molecule was classed as inactive in experiment [16].
For `C=C(C)C(=O)OCCO`, the Potency result in experiment [1], in [2], in experiment [3], in experiment [4], in [5] and in [7] was “inactive” in each case. Moreover, the Potency result in [8], in experiment [9], in experiment [13], in [11], in experiment [17] and in [18] was “inactive” each time. Moreover, the Potency result in [14], in experiment [15] and in experiment [12] was “inactive” throughout. The outcome in experiment [16] was inactive.
`CCOC(=O)NCCOc1ccc(Oc2ccccc2)cc1`: the Potency entry in experiment [1], in experiment [2], in experiment [3], in experiment [4], in experiment [7] and in experiment [8] was “inactive” in each case. The Potency result in experiment [9], in experiment [13], in experiment [17], in [14], in experiment [15] and in experiment [12] was “inactive” throughout. In addition, in experiment [20], the Potency is 38.9 µM (active). For the same molecule, in experiment [16], the outcome was inactive.
For the molecule `CC1=CC[C@H](C(C)C)C=C1`, the Potency result in experiment [1], in [2], in experiment [3], in experiment [4], in experiment [5] and in [7] was “inactive” in each case. For the same molecule, the Potency entry in experiment [8] and in experiment [19] was “inactive” in each case. For the same molecule, the figures for the Potency in [6] and in experiment [15] were 54.5 µM (active) and 49 µM (active), respectively.
